The whole screen tested about 220,000 compounds, of which about 530 (0.24%) were called active. Shown is part of a subset that was picked to be rich in actives. Entries with a potency or affinity are not part of this list. A number with no mark means an inactive call. Cut-off read from the data, not from the text of the source: active = inhibition above about 13%; inconclusive = no clear call, values can overlap the other calls; inactive = below that.
Each compound was assayed against Bifunctional protein GlmU (Mycobacterium tuberculosis (strain ATCC 25618 / H37Rv)) (UniProt P9WMN3) (assay: inhibition of mycobacterial GlmU enzyme – biochemical, glucosamine-1-phosphate acetyltransferase (AID 1376;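 note: 0% = complete reaction with vehicle and 100% = reaction without substrate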)). Details: M. tuberculosis GlmU acetyltransferase enzyme assay; hits give high values;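 tested at 30 µM in the primary screen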.
Sequence of Bifunctional protein GlmU (Mycobacterium tuberculosis (strain ATCC 25618 / H37Rv)) (P9WMN3 whole entry, looked up): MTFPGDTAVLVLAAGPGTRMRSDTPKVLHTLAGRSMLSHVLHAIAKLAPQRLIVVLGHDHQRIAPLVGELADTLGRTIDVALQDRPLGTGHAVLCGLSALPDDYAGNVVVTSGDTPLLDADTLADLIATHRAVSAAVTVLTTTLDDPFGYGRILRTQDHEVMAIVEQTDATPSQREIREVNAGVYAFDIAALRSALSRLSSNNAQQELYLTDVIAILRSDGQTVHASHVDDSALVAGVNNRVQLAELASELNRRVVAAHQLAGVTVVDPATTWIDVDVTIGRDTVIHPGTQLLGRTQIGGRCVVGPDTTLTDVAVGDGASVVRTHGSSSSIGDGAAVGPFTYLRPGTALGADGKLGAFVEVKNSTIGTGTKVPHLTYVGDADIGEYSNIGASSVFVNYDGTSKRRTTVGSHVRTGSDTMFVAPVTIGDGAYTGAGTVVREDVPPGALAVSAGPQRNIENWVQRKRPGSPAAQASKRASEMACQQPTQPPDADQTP

Compound | inhibition
Cc1cccc2cc3c(NC(=O)CC(C)C)nn(C)c3nc12 | 0.35%
O=C(O)c1ccc(/C=C/c2nc3sc4c(c3c(=O)[nH]2)CCC4)cc1 | 2.03%
CCOC(=O)c1ccc(NC(=S)N2CCC(C(N)=O)CC2)cc1 | 6.36%
O=c1cc(-c2ccccc2Cl)oc2cccc(O)c12 | 3.22%
O=C(CCC1CCCCC1)Nc1c2c(nn1-c1ccc(F)cc1)CS(=O)C2 (stereo unspecified) | -0.99%
Cc1ccc(/C(O)=C2\C(=O)C(=O)N(CC(C)O)C2c2ccccn2)cc1 (stereo unspecified) | -0.84%
COc1ccc(C(=O)N2CCCC(c3nc(-c4cccs4)no3)C2)cc1OC (stereo unspecified) | 13.1% (active)
CS(=O)(=O)N1CCC(C(=O)Nc2ccc(OCc3ccccc3)cc2)CC1 | 0.13%
COC(=O)c1oc2c(c1C)C1(CCC2)SCCS1 | -1.66%
O=C(O)c1nc2ccccc2nc1C(=O)O | -0.04%
FC(F)(F)c1cnc(NNC(=S)Nc2cccnc2)c(Cl)c1 | 2.72%
Cc1sc2nc(CN3CCC(C)CC3)nc(Cl)c2c1C | -6.88%
COC(=O)c1ccccc1NC(=O)Nc1cccc(C)n1 | 1.31%
Cc1ccc(C2=NC(=O)/C(=C/c3cc(O)c(O)c(Br)c3)S2)cc1 | 17.7% (active)
N#Cc1cccc(-n2nnnc2-c2ccc3c(c2)OCO3)c1 | 0.01%
CCCNC(=O)c1nnsc1Sc1ccc(Cl)cc1 | 1.02%
Cc1cc(C)n(-c2ccc(Oc3ccccc3)c(S(=O)(=O)O)c2)n1 | 12.6%
Cc1ccccc1NC(=O)CN1C(=O)S/C(=C\c2ccc(-c3cc(C(=O)O)ccc3C)o2)C1=O | 19.2%
O=C(CNCC1CCCO1)N1CCCc2ccccc21 (stereo unspecified) | 1.14%
O=C1NC(CCc2ccccc2)C(=O)N1Cc1ccccc1Cl (stereo unspecified) | -2.29%
O=C(CSc1nc2ccccc2[nH]1)Nc1ccc(F)cc1 | -1.92%
CCOC(=O)/C(=N/Nc1ccccc1OC)N1CCCc2ccccc21 | 3.21%
Cc1c(Cl)cc(-n2cnnn2)cc1[N+](=O)[O-] | 0.95%

Compound | inhibition
CN1CCN(C2=C(Cl)C(=O)N(Cc3ccccc3)C2=O)CC1 | -1.86%
O=C(O)c1ccccc1/C=N/NC(=O)C1CCCCC1 | 1.79%
Cc1cc(S(=O)(=O)NCc2ccccc2)ccc1OCC(=O)N1CCOCC1 | 0.4%
CCC1NC(=S)N(C2CCCCC2)C1=O (stereo unspecified) | -5.8%
CCOc1cccc(NC(=O)/C(C#N)=C/c2cccnc2)c1 | 13.3% (active)
CNc1ccc(Br)cc(C(=O)/C=C/c2ccc(Cl)cc2Cl)c1=O | 10.2%
COc1ccc(C)cc1S(=O)(=O)Nc1ccc2c(c1)OCO2 | 3.25%
Cc1cccc(S(=O)(=O)Nc2cccc3c2C(=O)c2ccccc2-3)c1 | 2.87%
Cc1ccc(NC(=O)Cc2sc(C)nc2-c2ccc(C)cc2)cc1 | -0.58%
O=C1NN(c2ccccc2)C(=O)/C1=C/c1ccc(Sc2ccc(Cl)cc2)o1 | 4.82%
CN(C)c1ncc(S(=O)(=O)c2ccc(Cl)cc2)c(-c2ccccc2)n1 | -0.58%
O=C1S/C(=C\C=C\c2ccco2)C(=O)N1c1ccc(O)cc1 | 11.9%
O=C(O)CCSc1nc2ccccc2s1 | 13.3% (active)
O=C1NC(=Nc2ccccc2)S/C1=C\C=C\c1ccco1 | 14.8% (active)
CSc1ccccc1NC(=O)Nc1ccc(F)c(Cl)c1 | 15% (active)
Cc1ccccc1CN1C(=O)CSc2ccc(C(=O)N3CCOCC3)cc21 | 0.57%
COc1ccc(CCNC(=O)COC(=O)CCC(=O)c2ccc(F)cc2)cc1 | 1.09%
CC1(C)Cc2c(C#N)c(N)n(-c3ccccc3)c(=O)c2CO1 | -3.12%
Cn1nnc(CC[N+](C)(C)C)n1 | -0.54%
COc1ccc2nc3sc(C(=O)NCCCN4CCc5ccccc5C4)cc3cc2c1 | 5.05%
CCOC(=O)C1=C2NC(=O)c3ccccc3N2C(=O)C1 | 13.7% (active)
CC(C)(C)NC(=O)NC(=O)COC(=O)c1ccc2c(c1)S(=O)(=O)N=C1CCCCCN12 | -5.9%
O=C(O)C1CCCCC1C(=O)Nc1ccccc1Cl (stereo unspecified) | -0.88%

Compound | inhibition
COc1cccc2c(=O)n(CC(=O)N3CCc4ccccc43)ccc12 | 1.33%
CN(C)S(=O)(=O)c1cccc(NC(=O)NCCCl)c1 | 8%
COc1ccccc1C(=O)NCc1n[nH]c(=S)n1Cc1ccccc1 | 0.36%
N#Cc1cc(C(=O)c2cc(Cl)ccc2O)cn(CC2CCCO2)c1=O (stereo unspecified) | 1%
CCCCCCNCc1c(F)cccc1Cl | -1.27%
COc1cc(/C=C2/SC(=Nc3ccc(O)cc3)NC2=O)ccc1O | 35.3%
Cc1cccc(C2C3=C(Nc4[nH]n(-c5ccccc5)c(=O)c42)c2ccccc2C3=O)c1 (stereo unspecified) | 14.6% (active)
Cc1cc(C)c(C#N)c(SCC(=O)c2ccccc2)n1 | 2%
COc1cccc(/C=N/N2C(=O)CSC2=S)c1O | 5.18%
Cc1ccccc1-n1c(C)cc(/C=C2/C(=N)N3C(c4ccccc4)=CSC3=NC2=O)c1C | -1.94%
COCCNC(=O)c1cc2c(=O)n3cccc(C)c3nc2n1C | 3.57%
O=C(NCc1n[nH]c(=S)n1-c1cccc(C(F)(F)F)c1)c1ccc(S(=O)(=O)N2CCCC2)cc1 | -1.04%
COc1ccc(/C=N/NC(=O)c2ccccc2O)cc1Cn1cc([N+](=O)[O-])cn1 | -1.22%
O=C(Nc1ccccc1)c1ccccc1N=Cc1ccccc1O | -2.01%
O=C(CCN1C(=O)c2ccccc2C1=O)NC(=S)Nc1ccccc1 | 2.69%
O=C(O)C1Nc2ccc(OC(F)(F)F)cc2C2C=CCC12 (stereo unspecified) | 13.1% (active)
Cc1c(Cl)cccc1NS(=O)(=O)c1ccc2c(c1)C1C=CCC1C(c1ccc(C(=O)O)cc1)N2 (stereo unspecified) | 23.6% (active)
CC1(C)C(=O)OC(c2ccccc2)C2(CCCC2)C1=O (stereo unspecified) | -6.73%
O=C(Nc1ccccc1)c1ccc2nsnc2c1 | 19.3% (active)
COc1ccc(-c2c3c(=O)n(C)c(=O)n(C)c3cn2-c2ccccc2)cc1 | -0.39%
CN(C)c1ccc(/C=C/c2ccc3c4ccccc4ccc3[n+]2-c2ccccc2)cc1 | 41% (active)
CCc1ccc2[nH]c(=O)c(CN(CCN(CC)CC)C(=O)NC3CCCCC3)cc2c1 | -7.06%
Cc1cc(C(=O)NC(C)c2ccccc2)c2cc(F)ccc2n1 (stereo unspecified) | 2.48%

Compound | inhibition
Cc1cc(/C=N/Nc2ccc([N+](=O)[O-])cn2)c(C)n1-c1ccccc1 | -0.82%
CCn1c(C)nc2cc(C(=O)N/N=C/c3cccc(OC)c3O)ccc21 | 1.22%
Cc1ccc(/C=C2\SC(=S)N(C(Cc3ccccc3)C(=O)O)C2=O)cc1 (stereo unspecified) | 5.14%
O=C(NC1CCCCC1)Oc1cc2oc(=O)sc2cc1Br | -0.42%
CCOC(=O)C1(Cc2ccc(Cl)cc2)CCN(C(=O)C2CCCO2)CC1 (stereo unspecified) | 1.7%
Cc1cc(/C=C2/C(=N)N3C(c4ccccc4)=CSC3=NC2=O)c(C)n1-c1ccccc1 | -4.29%
O=C(Nc1ccc(N2CCOCC2)cc1)c1ccc2nc(-c3ccco3)c(-c3ccco3)nc2c1 | 10.1%
CCn1ncc(NC(=S)Nc2ccc3c(c2)OCO3)c1C(N)=O | -0.08%
CC(=O)NC1=NC(=O)/C(=C/c2cc(C)n(-c3ccc(NC(C)=O)cc3)c2C)S1 | 3.45%
CC(=O)Nc1ccc(Nc2nc(C)c([N+](=O)[O-])c(Nc3ccc(NC(C)=O)cc3)n2)cc1 | -3.57%
O=C1OCc2cccc([N+](=O)[O-])c21 | 7.84%
O=C(CCC(=O)c1cccs1)Nc1nnc(C2CC2)s1 | 2.51%
O=C(NCc1ccco1)c1ccc2c(c1)C(=O)c1ccccc1-2 | -0.25%
COc1ccc(OC)c2c1C(=O)C(Cl)=C(Cl)C2=O | 15.7% (active)
CC(C)CNc1c(N)c(=O)oc2ccccc12 | -2.95%
CCOC(=O)c1[nH]c(=O)[nH]c1CN(Cc1ccco1)Cc1[nH]c(=O)[nH]c1C(=O)OCC | 2.03%
O=C(O)c1ccc(Oc2c(C(F)(F)F)oc3cc(O)ccc3c2=O)cc1 | -3.31%
COC(=O)N/N=C(\C)c1ccc(OC(F)F)cc1OC(F)F | 6.36%
C=CCn1c(-c2c(C)nc3cc(C)ccn23)n[nH]c1=S | 0.98%
CCS(=O)(=O)c1ccc(O)c(NC(=O)/C=C/c2ccc(Cl)cc2)c1 | 0.22%
O=C1CN(/N=C/c2ccc([N+](=O)[O-])o2)C(=O)N1 | 0.61%
CCNC(=O)CCS(=O)(=O)c1ccc2ccccc2c1 | 5.84%

From PubChem BioAssay AID1376 (SRMLSC, 2008)
